From PubChem BioAssay (Tox21)
Records with an inconclusive call do not appear. A call without a number means that no potency is given here. Unmarked numbers belong to inactive results. Calls of active or inactive are those of the source. The call rests on the fitted dose curve; in most records, active means well fitted curve in the direction sought with a large enough effect in the repeat runs; inconclusive means weak or mixed curves; inactive means no such curve, though single readings can be large; an effect the other way counts as inactive or inconclusive.

Key:
[1] = A CellTox Green Cytotoxicity Assay to monitor cytotoxicity in HEK293 cells - 40 hour (AID 1224871); further: nearly all actives have a fitted effect of over 45% in size; further: potency means the concentration at half of the fitted maximal effect
Summary of the method: (§1)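 Cells (HEK293, 600/well) and dye reagent are dispensed together. After 5 h at 37 C, 23 nL compound is pinned in. Plates stay at 37 C for 40 h with fluorescence read at 0h, 8h, 16h, 24h, 32h and 40h.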

[2] = qHTS RealTime-Glo MT Cell Viability Assay in HEK293 cells - 16 hour (AID 1224872); further: top concentration of the series differs between compounds; nearly all actives have a fitted effect of over 50% in size
Summary of the method: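 HEK293 cells were seeded at 600 cells/well together with NanoLuc luciferase and cell-permeant prosubstrate, preincubated 5 h at 37 C/5% CO2, then given compound in DMSO by pintool. Luminescence from viable-cell prosubstrate reduction was read repeatedly over 40 h.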

[3] = qHTS RealTime-Glo MT Cell Viability Assay in HepG2 cells - 8 hour (AID 1224873); further: nearly all actives have a fitted effect of over 55% in size
Summary of the method: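 HepG2 cells (600/well) mixed with RealTime-Glo MT reagent, settled 5 h at 37 C/5% CO2 before compound addition. Nonlytic NanoLuc luminescence from viable-cell prosubstrate reduction read repeatedly during 40 h treatment at 37 C.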

[4] = qHTS RealTime-Glo MT Cell Viability Assay in HEK293 cells - 40 hour (AID 1224874); settings: RealTime-Glo luminescence; max response: active compounds read low; further: nearly all actives have a fitted effect of over 50% in size
Summary of the method: (§2)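 Real-time viability in HEK293: signal arises when living cells convert a prosubstrate for NanoLuc in the medium, so luminescence tracks viable cell number. Compound (23 nL, DMSO) added 5 h post-seeding; kinetic reads at 0–40 h, 37 C.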

[5] = A CellTox Green Cytotoxicity Assay to monitor cytotoxicity in HEK293 cells - 24 hour (AID 1224875); further: nearly all actives have a fitted effect of over 45% in size; further: potency means the concentration at half of the fitted maximal effect
Summary of the method: as §1

[6] = A CellTox Green Cytotoxicity Assay to monitor cytotoxicity in HepG2 cells - 16 hour (AID 1224876); further: nearly all actives have a fitted effect of over 45% in size
Summary of the method: (§3)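 Cells and non-lytic dye reagent are dispensed together (600 HepG2 cells/well) and incubated 5 h before DMSO compound transfer. Kinetic fluorescence is then recorded in the same wells during 40 h at 37 C.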

[7] = qHTS RealTime-Glo MT Cell Viability Assay in HepG2 cells - 32 hour (AID 1224877); further: nearly all actives have a fitted effect of over 55% in size
Summary of the method: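 HepG2 cells were seeded at 600 cells/well together with NanoLuc luciferase and a cell-permeant prosubstrate, preincubated 5 h at 37 C/5% CO2, then pin-dosed with compounds in DMSO. Nonlytic luminescence from viable cells was read at each time point.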

[8] = A CellTox Green Cytotoxicity Assay to monitor cytotoxicity in HepG2 cells - 24 hour (AID 1224878); further: nearly all actives have a fitted effect of over 45% in size; further: potency means the concentration at half of the fitted maximal effect
Summary of the method: as §3

[9] = qHTS RealTime-Glo MT Cell Viability Assay in HEK293 cells - 0 hour (AID 1224880)
Summary of the method: as §2

[10] = A CellTox Green Cytotoxicity Assay to monitor cytotoxicity in HepG2 cells - 40 hour (AID 1224879); further: nearly all actives have a fitted effect of over 40% in size; further: potency means the concentration at half of the fitted maximal effect
Summary of the method: as §3

Row | Compound | Potency [1] | Potency [2] | Potency [3] | max response [4] [%] | Potency [5] | Potency [6] | Potency [7] | Potency [8] | Potency [9] | Potency [10]
1 | CC(C)(C)Cl | inactive | inactive | inactive | 1.73 | inactive | inactive | inactive | inactive | inactive | 
2 | O=[N+]([O-])c1ccc2[nH]ncc2c1 | inactive | inactive | inactive | -13.3 | inactive | inactive | inactive | inactive | inactive | inactive
3 | C=C(C)C(=O)OCCO | inactive | inactive | inactive | 3.51 | inactive | inactive | inactive | inactive | inactive | inactive
4 | CCCCCCCCCOS(=O)(=O)O | inactive | inactive | inactive | 4.38 | inactive | inactive | inactive | inactive | inactive | inactive
5 | Nc1c(CC(=O)O)cccc1C(=O)c1ccc(Br)cc1 | inactive | inactive | inactive | 13 | inactive | inactive | inactive | inactive | inactive | inactive
6 | O=C1CCC(=O)O1 | inactive | inactive | inactive | 3.63 | inactive | inactive | inactive | inactive | inactive | inactive
7 | CC(C)(CO)[N+](=O)[O-] | inactive | inactive | inactive | 3.49 | inactive | inactive | inactive | inactive | inactive | inactive
8 | CCCCCCCC/C=C\CCCCCCCC(=O)OCC | inactive | inactive | inactive | 4.58 | inactive | inactive | inactive | inactive | inactive | inactive
9 | c1ccc(CNCCNCc2ccccc2)cc1 | inactive | inactive | inactive | 7.91 | inactive | inactive | inactive | inactive | inactive | inactive
10 | CC(C)CC(=O)C1C(=O)c2ccccc2C1=O | inactive | inactive | inactive | 0.634 | inactive | inactive | inactive | inactive | inactive | inactive
11 | CCCCO | inactive | inactive | inactive | 1.62 | inactive | inactive | inactive | inactive | inactive | inactive
12 | CC1OC(=O)C(C)OC1=O (stereo not drawn) | inactive | inactive | inactive | -4.59 | inactive | inactive | inactive | inactive | inactive | inactive
13 | O=C(NCCO[N+](=O)[O-])c1cccnc1 | inactive | inactive | inactive | 0.0315 | inactive | inactive | inactive | inactive | inactive | inactive
14 | CCCCC(CC)COC(=O)CCCCCCCCC(=O)OCC(CC)CCCC (stereo not drawn) | inactive | inactive | inactive | 1.51 | inactive | inactive | inactive | inactive | inactive | inactive
15 | Nc1cccc(S(=O)(=O)c2cccc(N)c2)c1 | inactive | inactive | inactive | -13.5 | inactive | inactive | inactive | inactive | inactive | inactive
16 | COC(C)(C)CCO | inactive | inactive | inactive | 1.17 | inactive | inactive | inactive | inactive | inactive | inactive
17 | CC(=O)[O][Al][O]C(C)=O | inactive | inactive | inactive | 6.93 | inactive | inactive | inactive | inactive | inactive | 
18 | Cc1cc(C(=O)O)ccc1[N+](=O)[O-] | inactive | inactive | inactive | 9.13 | inactive | inactive | inactive | inactive | inactive | inactive
19 | COCC(C)OC(C)=O (stereo not drawn) | inactive | inactive | inactive | 8.38 | inactive | inactive | inactive | inactive | inactive | inactive

Row | Compound | Potency [1] | Potency [2] | Potency [3] | max response [4] [%] | Potency [5] | Potency [6] | Potency [7] | Potency [8] | Potency [9] | Potency [10]
20 | CCNc1cc(O)ccc1C | 34.3 µM (active) | inactive | inactive | 7.99 | 38.5 µM (active) | inactive | inactive | inactive | inactive | inactive
21 | C[N+](C)(C)CCOC(=O)CCC(=O)OCC[N+](C)(C)C | inactive | inactive | inactive | 3.39 | inactive | inactive | inactive | inactive | inactive | inactive
22 | O=C1OC(CN2CCOCC2)CN1/N=C/c1ccc([N+](=O)[O-])o1 (stereo not drawn) | inactive | inactive | inactive | -0.929 | inactive | inactive | inactive | inactive | inactive | inactive
23 | CC(=O)c1ccc2c(c1)N(CCCN(C)C)c1ccccc1S2 | inactive | inactive | inactive |  | inactive | inactive | inactive | inactive | inactive | 
24 | CN1CCC(N(Cc2cccs2)c2ccccc2)CC1 | 19 µM (active) | inactive | inactive | -14.7 | 19 µM (active) |  | inactive | 10.7 µM (active) |  | 21.3 µM (active)
25 | COCCCN1CCC(NC(=O)c2cc(Cl)c(N)c3c2OCC3)CC1 | inactive | inactive | inactive | -14 | inactive | inactive | inactive | inactive | inactive | 
26 | O=C(NCC1CN(c2ccc(N3CCOCC3=O)cc2)C(=O)O1)c1ccc(Cl)s1 (stereo not drawn) | inactive | inactive | inactive | -20.3 | inactive |  | inactive |  | inactive | 
27 | O=[N+]([O-])c1ccc(NCCO)c(OCCO)c1 | inactive | inactive | inactive | -13.3 | inactive | inactive | inactive | inactive | inactive | 
28 | O=C1CCCCCCCCCCCC(=O)OCCO1 | 54.9 µM (active) | inactive | inactive | -16 | inactive | inactive | inactive |  | inactive | 
29 | NCCCN1CCOCC1 | inactive | inactive | inactive | -9.34 | inactive | inactive | inactive | inactive | inactive | 
30 | CN1C[C@H]2c3ccccc3Oc3ccc(Cl)cc3[C@@H]2C1 | inactive | inactive | inactive | -21.8 | inactive |  | inactive |  |  | 26.8 µM (active)
31 | CC[N+]1(CC)CCC(=C(c2ccccc2)c2ccccc2)C1C (stereo not drawn) | inactive | inactive | inactive |  | inactive | inactive | inactive | inactive |  | inactive
32 | COc1cc(Cl)c(OC)cc1N | inactive | inactive | inactive |  | inactive | inactive | inactive | inactive | inactive | 
33 | O=CC1CC=CCC1 (stereo not drawn) | inactive | inactive | inactive | 10.8 | inactive | inactive | inactive | inactive | inactive | 
34 | C[N+]1(CC2COC(c3ccccc3)(C3CCCCC3)O2)CCCCC1 (stereo not drawn) | inactive | inactive | inactive |  | inactive | inactive |  | inactive | inactive | inactive
35 | CC(CC=O)c1ccccc1 (stereo not drawn) | inactive | inactive | inactive | 0.684 | inactive | inactive | inactive | inactive | inactive | 
36 | CCCCCCCN | inactive | inactive | inactive | -2.68 | inactive | inactive | inactive | inactive | inactive | 
37 | C/C=C/C=C/CO | inactive | inactive | inactive |  | inactive | inactive | inactive | inactive | inactive | inactive
